# Screening results (PubChem BioAssay)
# Eya2 phos inh: qHTS Assay for Inhibitors of the Phosphatase Activity of Eya2. AID 488837, 2010. recombinant Eya2, OMFP fluorescence dephosphorylation (OMFP is methylfluorescein phosphate). 0.006% of 330,000 active. Protein phosphatase EYA2 (Homo sapiens), O00167. Potency, µM (series often up to 76.9 µM), for the others: at the top dose activity, negative = inhibition, actives largely listed as inhibitors; note: potency is the fitted concentration of half-maximal effect
#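 Eya2 protein (added as 0.2 uM solution) was preincubated with compound for 10 min at ambient temperature in 50 mM HEPES pH 7.5, 50 mM NaCl, 5 uM MgCl2, 0.05% BSA, 1 mM DTT. OMFP (added at 50 uM) then reacted 10 min; fluorescence read at 485/525 nm.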
# rTrxR1 inhibitor: qHTS Assay for Inhibitors of Mammalian Selenoprotein Thioredoxin Reductase 1 (TrxR1): qHTS; 1% of 390,000 active; Thioredoxin reductase 1, cytoplasmic (Rattus norvegicus), O89049; recombinant rTrxR1, NADPH fluorescence consumption, selenite substrate; Potency, µM (top dose mostly 114 µM), for the others: top-dose activity change, negative = inhibition, usual class: inhibitors; note: potency is the fitted concentration of half-maximal effect; nearly all actives have a fitted effect of over 65% in size
#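 Rat TrxR1 (90 nM in the dispensed reagent) was pre-reduced with 400 uM NADPH for 5 min at room temperature, then incubated with compound for 15 min. After 400 uM selenite was added, NADPH fluorescence (Ex 340/Em 450 nm) was followed for 8 min.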
# FBPA coupling cs: qHTS Assay for Inhibitors of Fructose-1,6-bisphosphate Aldolase from Giardia Lamblia: Coupling assay counterscreen; coupling enzyme system counterscreen, AmpLite Red fluorescence; activity change, negative = inhibition, % at 58.2 µM, hits read low; 0.67% of 290,000 active; AID 2472, 2010; in the data active = activity change below about -30%
#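 Compounds tested against the coupling enzymes alone at 57.5 uM final; readout was AmpLite Red fluorescence (525/598 nm) after 20 min at RT.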
# TrxR1 substrate: qHTS Assay for Substrates of Mammalian Selenoprotein Thioredoxin Reductase 1 (TrxR1): qHTS | 0.01% of 390,000 active | purified TrxR1 substrate turnover, NADPH consumption readout | Potency, µM (doses to about 114 µM), for the others: at the top dose activity change, negative = substrate turnover | AID 588456, 2011 | Thioredoxin reductase 1, cytoplasmic (Rattus norvegicus), O89049; note: potency is the fitted concentration of half-maximal effect; nearly all actives have a fitted effect of over 50% in size
#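 Rat TrxR1, dispensed at 90 nM, was prereduced with 400 uM NADPH (final) for 5 min at ~22 deg C, then incubated with compound 15 min before 400 uM selenite. A first-read NADPH fluorescence drop versus no-compound background flagged substrates.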
# IDH1 R132H inh: qHTS for Inhibitors of mutant isocitrate dehydrogenase 1 (IDH1): qHTS. Isocitrate dehydrogenase [NADP] cytoplasmic (Homo sapiens), O75874. IDH1-R132H enzyme, NADPH consumption, diaphorase/resazurin fluorescence. Potency, µM (series often up to 76.6 µM), for inactives: at the highest dose activity change, negative = inhibition, usual class: inhibitors. 0.093% of 390,000 active. AID 602179, 2012; note: potency is the fitted concentration of half-maximal effect; nearly all actives have a fitted effect of over 65% in size
# Target sequence (O75874 whole entry R132H, stated change not applied): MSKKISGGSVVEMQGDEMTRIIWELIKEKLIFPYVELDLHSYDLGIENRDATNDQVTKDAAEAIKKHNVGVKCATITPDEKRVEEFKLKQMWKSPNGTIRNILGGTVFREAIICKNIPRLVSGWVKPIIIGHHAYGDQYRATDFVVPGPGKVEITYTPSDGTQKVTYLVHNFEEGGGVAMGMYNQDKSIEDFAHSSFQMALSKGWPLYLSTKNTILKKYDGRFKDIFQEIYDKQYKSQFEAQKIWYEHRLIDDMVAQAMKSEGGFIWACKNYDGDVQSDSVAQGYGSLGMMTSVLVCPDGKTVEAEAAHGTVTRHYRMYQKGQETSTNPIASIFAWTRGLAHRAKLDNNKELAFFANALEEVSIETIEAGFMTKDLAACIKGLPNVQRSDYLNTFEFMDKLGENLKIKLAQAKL
#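 IDH1-R132H (0.5 ug/mL dispensed) in pH 7.5 Tris buffer was preincubated 30 min with compound, then given a substrate mix of 0.016 mM NADPH and 2 mM alpha-KG for 80 min at room temperature; remaining NADPH was read by diaphorase/resazurin fluorescence.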
# * = called active by the depositor; ? = inconclusive; . = not tested or not shown; [ ] = remark or other dose. Shown are actives, neighbours in structure and some others; about 1.5% of the full set was active somewhere. Unless noted, calls come from the whole dose curve; as a rule, active = well fitted curve in the direction sought with a large enough effect; inconclusive = small, poorly fitted or top-dose-only effect, or another doubt; inactive = no such curve, though single readings can be large; an effect the other way counts as inactive or inconclusive. % is set by controls: 0 for no effect and ±100 for the full control effect.
SMILES,Eya2 phos inh,rTrxR1 inhibitor,FBPA coupling cs,TrxR1 substrate,IDH1 R132H inh
CCOc1ccc(N2C(=O)CC(N3CCN(c4ccc(Cl)cc4)CC3)C2=O)cc1 (centres undefined),-1%,40µM*,0,14%[2.29 µM],0%
CCc1ccc(N(C(=O)c2ccco2)C(C(=O)NC2CCCC2)c2ccncc2)cc1 (centres undefined),-10%,16%[57.1 µM],3,7%[57.1 µM],-11%
CCc1nnc(NC(=O)c2nc(S(=O)(=O)Cc3cccc(C)c3)ncc2Cl)s1,-10%,40µM*,5,-3%,0%
Cc1cc(Cl)nc2ccccc12,.,14%[0.0914 µM],.,4%,.
NC(N)=N/N=C/c1ccc(OCc2ccccc2Cl)cc1,35µM*,4%[57.1 µM],-2,4%[57.1 µM],0%
O=C1C2C3C=CC(CNS(=O)(=O)c4ccccc4)(O3)C2C(=O)N1c1ccc(Cl)cc1 (centres undefined),-9%,10µM*,4,-2%,4%
Cc1nnc(Sc2nc3ccccc3o2)c2ccccc12,-18%,8.9µM*,0,-1%,7%
CN1C(=O)N(CC(=O)N2CCN(S(=O)(=O)c3ccc4c(c3)CCC4)CC2)C(=O)C12CCCCC2,-26%,-6%,.,-8%,0%
CCCN1CNc2c(c(=O)[nH]c(=S)n2CCc2cc(Cl)ccc2Cl)C1,.,-1%,.,-2%,.
COc1ccc(NC(=O)c2ccc(-c3ccc([N+](=O)[O-])cc3)o2)cc1,-20%,6%,-31*,0%,21%
CCCCCCC(=O)N(O)C1CC(=O)N(Cc2ccccc2)C1=O (centres undefined),-2%,5%,-1,-3%,7%
O=C(Nc1ccc2oc(-c3cccnc3)nc2c1)c1ccc(Br)o1,8%,45µM*,-18,10%,13%
CC(=O)N(C)c1ccc(/C=C2\C=Cc3ccccc32)cc1,.,?,.,-4%,.
COc1ccccc1N1CCN(C(c2cc3ccc(C)cc3[nH]c2=O)c2nnnn2C2CCCC2)CC1 (centres undefined),-4%,?,-34*,-12%,3%
CC(C)ON(C(C(=O)NO)C(C)C)S(=O)(=O)c1ccc(-c2ccccc2)cc1 (centres undefined),.,.,2,.,.
CC(C)C(NC(=O)c1ccccc1)C(=O)OCC(=O)N1CCCC1 (centres undefined),3%,13%,.,-2%,-9%
O=C(Oc1ccc(N(C(=O)c2ccncc2)S(=O)(=O)c2ccc(F)cc2)cc1)c1ccncc1,6%,35µM*,0,?,0%
O=C(Cc1ccc(-c2ccccc2)cc1)NO,.,-7%,.,-8%,.
COC(=O)C1=C(O)/C(=C\c2sccc2C)N=C1C,4%,-6%,1,-20%,1%
CCNc1ccc(Br)cc(C(=O)/C=C/c2ccc(Cl)cc2Cl)c1=O,6%,8.9µM*,-12,0%,3%
O=[N+]([O-])C(/C=C(\Cl)[N+](=O)[O-])=C(N1CCCCC1)N1CCCCC1,-2%,20µM*,-2,-19%,-8%
CCOc1cc2c(C#N)c(N3CCCCC3)nc(N)c2c(N)n1,2%,17%,-48*,57%,5%
O=C1CS(=O)(=O)N(Cc2ccc(F)cc2)c2ccccc21,-1%,45µM*,.,-6%,2%
N#CC1=C(SCC(=O)Nc2cccc3cccnc23)NC(=O)C(C#N)C12CCCCC2 (centres undefined),11%,1%[57.1 µM],-36*,1%[57.1 µM],3%
Cc1c(-c2ccccc2)nc(-c2ccccc2)[nH]c1=O,0%,-5%,-2,2%,2%
SMILES,Eya2 phos inh,rTrxR1 inhibitor,FBPA coupling cs,TrxR1 substrate,IDH1 R132H inh
CC[C@H](C)[C@@H](NC(=O)O[C@@H]1C(=O)c2ccc(OC)cc2O[C@H]1c1cccc(C(F)(F)F)c1)C(=O)OC,.,.,-2,.,.
CCCCS(=O)(=O)N1C2=NC(C(=O)OC)=C(C(=O)OC)[C@@H]3Nc4ccccc4[C@]23C[C@H]1C(=O)OC,.,.,-1,.,.
Cn1c(N)c(C(=O)CCl)c(=O)n(Cc2ccccc2)c1=O,8%,13µM*,1,10%[57.1 µM],-3%
COC(=O)/C(Cc1cc(Br)c(OC)c(Br)c1O)=N/O,.,.,-1,.,.
O=C1Cc2ccccc2C(=O)N1Cc1ccccc1,-23%,?,-43*,-14%[57.1 µM],2%
Nc1cccc2c1C(=O)N(C(=O)/C=C/c1cccc(F)c1)C2=O,-3%,28µM*,-1,2%,-2%
CCOC(=O)c1cc(C)sc1/N=C/C1=C(O)CCCC1=O,3%,20µM*,-5,3%,8%
CCn1c2ccccc2c2cc(N)ccc21,-2%,5%,-9,80%,3%
CC[C@H](C)[C@@H](NC(=O)O[C@@H]1Cc2cc(OC)ccc2O[C@H]1c1cccc(OC)c1)C(=O)OC,.,.,-2,.,.
CC(=O)N1N=C(c2ccco2)CC1c1ccco1 (centres undefined),-1%,-5%[57.1 µM],6,4%[57.1 µM],7%
CSCC[C@H](NC(=O)[C@H](CC(C)C)N(C)C(=O)[C@@H]1CCCN1C(=O)[C@H](Cc1ccccc1)NC(=O)[C@H](Cc1ccccc1)NC(=O)CCC(C)N)C(=O)O (some centres undefined),.,.,5,.,.
O=C(CSc1nc2nc(-c3cccs3)cc(C(F)(F)F)c2c(=O)[nH]1)C(F)(F)F,10%,35µM*,3,609%,19%
Cc1cccc(OCC(=O)NN2C(=O)C3C4C=CC(O4)C3C2=O)c1 (centres undefined),7%,7%[57.1 µM],-1,3%[57.1 µM],2%
O=C1c2ccccc2C(=O)N1OS(=O)(=O)c1ccc(F)cc1,-8%,21%,1,0%,1%
CCOC(=O)C1Nc2ccc(C(=O)O)cc2C2C=CCC12 (centres undefined),-11%,11µM*,-13,-1%,6%
CCCN(CCC)c1ccc(/C=C/c2ccnc3ccccc23)cc1,.,26%,.,-6%,.
CCN1C(=O)/C(=C/C=C2\C=CN(CC)c3ccccc32)SC1=S,-4%,-14%,-36*,1%,4%
COc1ccc(-n2nc(C#N)c(Cl)cc2=O)cc1,-12%,6.3µM*,1,0%,3%
CCCCCCN(C(=O)CCl)c1ccccc1,7%,18µM*,1,-3%,2%
